Compound activity as filed in PubChem BioAssay.
Dicer inh – human Dicer pre-microRNA cleavage inhibition | Q9UPY3 | z-score at 25 µM | 47,000 tested, 6% active | cat-ELCCA pre-miR-21 Dicer processing, chemiluminescence; active compounds read high; in the data active = z-score above about 3, passing the limit was not always enough;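 note: higher signal means more uncleaved substrate so more Dicer inhibition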
Target sequence (Q9UPY3 whole entry, looked up): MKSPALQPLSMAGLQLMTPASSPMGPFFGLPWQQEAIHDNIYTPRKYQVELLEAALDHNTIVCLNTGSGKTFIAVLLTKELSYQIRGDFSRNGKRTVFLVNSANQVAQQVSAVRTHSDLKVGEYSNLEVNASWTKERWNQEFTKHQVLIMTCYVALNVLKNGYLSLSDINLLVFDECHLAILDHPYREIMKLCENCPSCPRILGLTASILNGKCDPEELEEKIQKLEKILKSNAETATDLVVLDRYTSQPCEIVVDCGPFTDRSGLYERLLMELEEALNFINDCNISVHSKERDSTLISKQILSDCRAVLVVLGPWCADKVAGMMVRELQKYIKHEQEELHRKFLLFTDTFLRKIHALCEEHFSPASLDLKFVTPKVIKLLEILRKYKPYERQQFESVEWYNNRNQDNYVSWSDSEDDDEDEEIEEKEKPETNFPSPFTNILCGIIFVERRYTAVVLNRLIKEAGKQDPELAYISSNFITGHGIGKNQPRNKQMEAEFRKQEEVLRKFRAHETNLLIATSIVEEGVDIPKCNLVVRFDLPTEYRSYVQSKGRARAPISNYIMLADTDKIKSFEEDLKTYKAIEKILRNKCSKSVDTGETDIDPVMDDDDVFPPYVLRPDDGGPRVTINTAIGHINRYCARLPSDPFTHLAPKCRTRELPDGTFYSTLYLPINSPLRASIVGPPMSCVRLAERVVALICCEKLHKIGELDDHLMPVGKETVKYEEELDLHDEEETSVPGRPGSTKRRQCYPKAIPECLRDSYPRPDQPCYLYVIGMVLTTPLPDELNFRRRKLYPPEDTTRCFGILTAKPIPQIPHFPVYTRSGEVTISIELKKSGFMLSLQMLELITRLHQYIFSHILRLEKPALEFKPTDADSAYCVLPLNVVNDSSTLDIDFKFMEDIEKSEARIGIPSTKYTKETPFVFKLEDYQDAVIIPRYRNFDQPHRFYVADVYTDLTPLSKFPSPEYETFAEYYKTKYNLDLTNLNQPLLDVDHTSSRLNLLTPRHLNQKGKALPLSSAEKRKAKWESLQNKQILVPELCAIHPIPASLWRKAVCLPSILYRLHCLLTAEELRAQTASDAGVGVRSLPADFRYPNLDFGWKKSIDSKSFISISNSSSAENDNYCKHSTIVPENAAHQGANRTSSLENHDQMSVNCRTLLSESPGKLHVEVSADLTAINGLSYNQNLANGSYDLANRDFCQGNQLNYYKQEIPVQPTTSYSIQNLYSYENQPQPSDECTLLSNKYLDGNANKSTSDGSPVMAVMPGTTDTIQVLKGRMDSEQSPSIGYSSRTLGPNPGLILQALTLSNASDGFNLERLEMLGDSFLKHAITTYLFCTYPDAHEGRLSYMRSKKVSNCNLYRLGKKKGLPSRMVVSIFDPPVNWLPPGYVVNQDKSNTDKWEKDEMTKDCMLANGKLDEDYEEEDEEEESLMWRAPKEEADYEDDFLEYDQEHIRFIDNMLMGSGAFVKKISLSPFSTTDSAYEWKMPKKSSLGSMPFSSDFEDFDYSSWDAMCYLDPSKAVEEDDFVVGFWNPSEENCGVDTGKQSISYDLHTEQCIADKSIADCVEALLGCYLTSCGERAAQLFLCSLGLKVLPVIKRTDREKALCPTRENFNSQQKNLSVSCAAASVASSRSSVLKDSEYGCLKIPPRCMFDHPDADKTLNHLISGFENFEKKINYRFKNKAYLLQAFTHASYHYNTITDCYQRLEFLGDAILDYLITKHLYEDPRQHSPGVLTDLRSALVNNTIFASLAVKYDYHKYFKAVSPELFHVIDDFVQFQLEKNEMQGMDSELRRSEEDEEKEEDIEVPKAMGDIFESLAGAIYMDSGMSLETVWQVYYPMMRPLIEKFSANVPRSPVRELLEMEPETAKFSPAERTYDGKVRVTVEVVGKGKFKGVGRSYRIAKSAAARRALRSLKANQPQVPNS
Of the large screens only hits and unclear results are named; the others gave an inactive call. Only a selection was taken, and hits are over-represented in it overall.

Nc1nc2c(ncn2COCCOC(=O)c2ccccc2)c(=O)[nH]1	none
CCNC(=O)c1cc([N+](=O)[O-])cc2c1-c1ccc([N+](=O)[O-])cc1C2=O	none
Cc1cc(C)nc(-n2ncc3c2CCCC3=O)n1	none
Nc1[nH]c(=S)[nH]c(=O)c1C(c1ccc(Cl)cc1Cl)c1c(N)[nH]c(=S)[nH]c1=O	Dicer inh 3.4
COc1ccc(C2C(C(=O)OCC3CCCO3)=C(C)NC3=C2C(=O)CC(C)(C)C3)cc1O (centres undefined)	none
CCCNc1nc2c(c(=O)[nH]c(=O)n2C)n1CCO	none
Cc1ccc(Cl)c(NC2=CC(=O)CC(C)(C)C2)c1	none
C/C(=N\NC(=O)N/N=C(\C)c1ccc([N+](=O)[O-])cc1)c1ccc([N+](=O)[O-])cc1	none
O=C(N/N=C/c1ccc(C(F)(F)F)cc1)Nc1ccc(C(F)(F)F)cc1Cl	none
O=S(=O)(c1ccc(F)cc1)N(Cc1ccc2c(c1)OCO2)c1ccc(F)cc1	none
COc1cc(C(=O)NN(C)C)cc(OC)c1OC	none
Cc1ccc(C(=O)C/C(=C\C(=C2\SC(=S)NC2=O)c2ccc(C)cc2)c2ccccc2)cc1	none
CCOC(=O)N/N=C(\C)c1ccccc1O	none
CCOC(=O)c1c(C)n(C)c2cc(CN(C)C)c(O)c(S(=O)(=O)c3ccccc3)c12	Dicer inh 3.8
CCOc1cc(C2C(C(=O)OC3CCCC3)=C(C)NC3=C2C(=O)CCC3)cc(Br)c1O (centres undefined)	none
CC(C)(C)SCCN=C(Nc1ccc(Cl)cc1)c1ccccc1Cl	none
FC(F)(F)Oc1ccccc1NCn1nnc2ccccc21	Dicer inh 3.6
Cc1cccc(S(=O)(=O)Nc2ccc(-c3cn4cccc(C)c4n3)cc2)c1	none
CN1CCc2c(sc3c2C(=O)NC(c2ccc(-c4cccc(Br)c4)o2)N3)C1 (centres undefined)	none
Cc1cc2nc(-c3cccc(N)c3C)oc2cc1C	Dicer inh 3
CSc1sc(-c2nc(C(C)(C)C)cs2)c2c1C(=O)CCC2	none
CCOC(=O)NC(NC(C)c1ccccc1)(C(F)(F)F)C(F)(F)F (centres undefined)	none
Cc1nc2c(-c3ccccc3)c(C(F)(F)F)nn2c(C)c1-c1ccccc1	none
Cc1cc2ncc(-c3ccccc3)nc2cc1C	Dicer inh 5.81
CC(C)n1c(CN2CCN(c3cccc(Cl)c3)CC2)nc2c1c(=O)n(C)c(=O)n2C	none
Cc1[nH]nc2c1C(c1ccccc1)C(C#N)=C(N)O2 (centres undefined)	none
CCCCNC(=O)NS(=O)(=O)c1ccccc1Cl	none
COc1ccc(NC(=O)c2cnn3c2NC(c2ccco2)CC3C(F)(F)F)cc1OC (centres undefined)	Dicer inh 4.6
O=C1c2cccc3cccc(c23)C(=O)N1CCNCCN1C(=O)c2cccc3cccc(c23)C1=O	none
ONC=Nc1ccccc1Sc1nc2c(Cl)cc(Cl)cc2s1	none
CCOC(=O)C1=C(C)Nc2nnnn2C1c1ccccc1Cl (centres undefined)	none
CCCN1CN=C(Nc2nc(C)c3ccc(C)cc3n2)NC1	none
Clc1ccc2c(c1)c(-c1ccccc1)nc1nnnn12	none
COc1ccccc1-c1nnc(SCc2ccccc2)o1	none
OC1=CONN1c1cccc2ncccc12	Dicer inh 3.2
CCOC(=O)C1=C(c2ccccc2)Nc2ncnn2C1c1ccc(F)cc1 (centres undefined)	none
Cc1ccc(S(=O)(=O)NNC(=S)Nc2ccccc2)cc1	none
FC(F)(F)c1ccc(C2=NCCO2)cc1	Dicer inh 4.8
CC1(C)Cc2nc(N3CCCC3)c(C#N)cc2CO1	none
CC12CCC3C4=C(CCC3C1CC[C@]2(C)O)CC(=O)CC4 (some centres undefined)	none
O=C(Cn1nnc(N2CCCCC2)n1)c1ccccc1	none
COc1ccc(C2CC(=O)C3=C(C2)Nc2nc4ccccc4n2C3c2cccs2)cc1 (centres undefined)	none
CC(=O)N1CCC(C(=O)O/N=C(\N)c2ccc(Cl)cc2)CC1	none
Cc1[nH]nc2c1C(c1ccc(-c3ccccc3)cc1)C(C#N)=C(N)O2 (centres undefined)	none
CCOC(=O)CSc1nc(N2CCOCC2)c2c(c1C#N)CC(C)(C)OC2	none
COc1ccc(Nc2ccnc3ccccc23)cc1	Dicer inh 3.6
Cc1ccc2c(c1)C(=O)OC(C(=O)Nc1nc3c(s1)CCCC3)C2 (centres undefined)	none
COc1ccc(S(=O)(=O)NCCNC(=O)N2CCOCC2)cc1	none
O=C1CC(C(=O)Nc2ccc(Br)cc2)n2c(nc3ccccc32)N1 (centres undefined)	Dicer inh 5.1
Cc1cc(C)c(C#N)c(SCc2ccc(Cl)cc2)n1	none
COCCNC(=O)CSc1nc(N)c2c3c(sc2n1)CCCC3	none
Cc1cccc(NC(=S)NNC(=O)NNC(=S)Nc2cccc(C)c2)c1	none
C/C=C(\C)C(=O)Nc1ccccc1CC1c2ccccc2CCN1C (centres undefined)	none
COc1ccc(C2CC(=O)NN2)cc1OC1CCCC1 (centres undefined)	none
CCOC(=O)c1ccc(-n2c(=S)[nH]c3ccccc32)cc1	none
Cc1cc(Oc2ccnc3cc(Cl)ccc23)cc(C)c1Cl	none
COc1ccc(/C=C/c2nc3ccccc3n(C)c2=O)cc1OC	none
COc1ccc(-c2noc(-c3cccc(C)c3)n2)cc1OC	none
CN(C)/C=N/c1nnc(SCC#N)s1	none
Cc1nn(-c2ccc(Cl)cc2)c2nc(-c3ccco3)cc(C(F)(F)F)c12	Dicer inh 4.73
CCCCCCCCSc1ncn[nH]1	none
Cc1ccc2nc(SCc3nc(-c4cccs4)no3)[nH]c2c1	none
Cc1onc(-c2c(Cl)cccc2Cl)c1N(C)C(=O)N1CCCCC1	none
CN1CCc2c(sc3[nH]c(=S)n(-c4ccccc4)c(=O)c23)C1	none
Nc1ccc(Sc2nc3ccccc3s2)cc1	Dicer inh 5.2
COc1ccc(C2C(C(=O)c3cccs3)=C(O)C(=O)N2CCCn2ccnc2)cc1 (centres undefined)	none
Cc1noc(-c2ccccc2)c1NC(=O)NCc1c(-c2ccccc2)noc1C	none
CSC1=N/C(=C\c2ccc(Cl)cc2)C(=O)N1N(C)C	none
NC(=S)COc1cc(Cl)cc(Cl)c1	none
Nc1nnc(SCC(=O)Nc2ccc(F)c(F)c2F)s1	none
COc1ccccc1-c1coc2cc(OCc3cc(Cl)cc4c3OCOC4)ccc2c1=O	none
COc1ccc(OC)c(C2Oc3nc(SC)nnc3-c3ccccc3N2C(C)=O)c1 (centres undefined)	none
O=C(CCSc1nc(-c2ccco2)cc(C(F)(F)F)n1)Nc1ccccc1	none
CC1(C)Cc2c(sc(NC(=O)CN3C(=O)C4CC=C(Cl)CC4C3=O)c2C#N)CO1 (centres undefined)	Dicer inh 4.82
CC(C)(C)SCCNc1nc(Oc2ccc(Cl)cc2)nc(Oc2ccc(Cl)cc2)n1	none
CC(C)CC1Oc2ccccc2C2CC(c3ccccc3O)=NN12 (centres undefined)	Dicer inh 5.3
O=[N+]([O-])c1ccc(N2CC=CCC2)nc1	none
CN(C)c1nc(C(=O)O)nc(N2CCOCC2)n1	Dicer inh 3.4
COc1ccc(-c2nnc(N3CCOCC3)c3ccccc23)cc1	none
O=C(O)CCC(=O)Nc1ccc(OC(F)(F)F)cc1Br	none
CCOC(=O)c1ccc(N)c(N)c1	Dicer inh 3.4
CC1=C(C)CC2C(=O)N(c3ccc(N4CCCCC4)cc3)C(=O)C2C1 (centres undefined)	none
